Compounds with a hit are over-represented: about 11% of the library has one in this group of screens.
Pf growth 48h = P. falciparum growth inhibition at 48 hours (one generation); 310,000 tested, 5.9% active; Potency, µM (series often up to 28.7 µM), without a hit: top-dose activity change, negative = inhibition, most hits filed as inhibitors; P. falciparum luciferase growth in erythrocytes, 48 h; AID 504832
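Firefly luciferase activity from engineered P. falciparum reports growth; inhibitors lower the luminescent signal. Cultures contained 2% hematocrit erythrocytes at 0.1% final parasitemia.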
AMA1 RON2 block = AMA1-RON2 (P. falciparum) interaction inhibition. 360,000 tested, 0.2% active. AlphaScreen AMA1-biotinylated RON2 peptide binding. Potency, µM (doses to about 58.2 µM), for the others: at the highest dose activity change, negative = inhibition, usual class: inhibitors;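 also: 0% = vehicle wells and -100% = peptide control; nearly all actives have a fitted effect of over 45% in size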
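AMA1 (3D7) with his tag at 25 nM final met compounds first, then biotinylated RON2 peptide at 25 nM; detection used donor plus acceptor beads, 10 µg/mL apiece, read by AlphaScreen after 30 min at room temperature.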
Pf growth 96h = P. falciparum growth inhibition at 96 hour, primary screen for plastid delayed-death inhibitors | P. falciparum luciferase reporter growth, 96 h | Potency, µM (series often up to 28.7 µM), without a hit: top-dose activity change, negative = inhibition, usual class: inhibitors | 320,000 tested, 6.9% active | AID 504834
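Erythrocytes infected with luciferase-expressing P. falciparum were dispensed at 2% hematocrit and 0.05% parasitemia (final), then incubated with compounds 96 hours at 37 C in 5% CO2. Luminescence after detection reagent addition reported growth.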
HCV inh = HCV inhibition; Huh7.5.1 HCVcc-Cre infection, luciferase reporter, 44 h; Potency, µM (top dose mostly 41.8 µM), for the others: top-dose activity change, negative = inhibition, hits mostly inhibitors; 340,000 tested, 3.4% active
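After 44 h co-culture of compound, cells and HCVcc-Cre (~0.5 moi), substrate is added for 15 min at room temperature and luciferase measured over 15 sec. Cells were seeded at 1,000/well and pre-cultured 4 h.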
* marks the source's active call; other numbers are inactive results; [ ] = remark or other dose. Calls follow the shape of the dose curve; as a rule, active = well fitted curve in the direction sought with a large enough effect; inconclusive = small, poorly fitted or top-dose-only effect, or another doubt; inactive = no such curve, though single readings can be large; an effect the other way counts as inactive or inconclusive. Unless noted, % is scaled to controls: 0 for no effect and ±100 for the full control effect; potency is read from the fitted curve at half-maximal effect.

Results for Cc1ccc(/C=N/NC(=O)c2nnn(-c3nonc3N)c2-c2ccc3c(c2)OCO3)s1 ?
Pf growth 48h: 0.26µM*; AMA1 RON2 block: 15%; Pf growth 96h: inconclusive; HCV inh: 23%

Results for COc1ccc(CC2SC(=Nc3ccc(F)cc3)NC2=O)cc1 (stereo not given) ?
Pf growth 48h: 2.9µM*; AMA1 RON2 block: 1%; Pf growth 96h: -25%; HCV inh: 3%

What do the screens show for `CC(C)CC1(C(=O)NCc2cc(F)cc(C(F)(F)F)c2)C=CCN1C(=O)c1ccccc1` (stereo not given)?
Pf growth 48h: -18%; AMA1 RON2 block: 54%; Pf growth 96h: inconclusive; HCV inh: 22%

Results for COc1ccc(C)cc1NC(C)C(=O)NC(=O)NC1CCCCC1 (stereo not given) ?
Pf growth 48h: 13µM*; AMA1 RON2 block: inconclusive; Pf growth 96h: inconclusive; HCV inh: 7%

What do the screens show for `Clc1ccccc1CSC1=NCCN1`?
Pf growth 48h: 15µM*; AMA1 RON2 block: -10%; Pf growth 96h: 23%; HCV inh: -8%

What do the screens show for `CCOC(=O)c1sc(NC(=O)CSc2nnnn2-c2ccc(C)c(C)c2)nc1C`?
Pf growth 48h: 24%; AMA1 RON2 block: 2%; Pf growth 96h: 2.3µM*; HCV inh: 16%

What do the screens show for `NC(=O)c1ccc(NC(=O)CSc2cn(CC(=O)N3CCOCC3)c3ccccc23)cc1`?
Pf growth 48h: 18%; AMA1 RON2 block: 10%; Pf growth 96h: -7%; HCV inh: 21%

Results for FC(F)(F)c1cccc(N2CCN(C(=S)NCC3CCCO3)CC2)c1 (stereo not given) ?
Pf growth 48h: inconclusive; AMA1 RON2 block: 2%; Pf growth 96h: 41%; HCV inh: 11µM*

Results for CCOC(=O)c1c(C)[nH]c(C)c1C(=O)COC(=O)/C=C/c1cccc(F)c1 ?
Pf growth 48h: inconclusive; AMA1 RON2 block: -13%; Pf growth 96h: inconclusive; HCV inh: -24%

Results for C=CCOC(=O)C1=C[C@H](c2ccc3c(c2)OCO3)C[C@H](OCCCCO)O1 ?
AMA1 RON2 block: 9%; HCV inh: 14%

What do the screens show for `Nc1nc2ccccc2n1/N=C/c1cccnc1`?
AMA1 RON2 block: 1%; HCV inh: 31%

Results for C/C(=N\NC(=O)C1=NNC(=O)C1C)c1cccs1 (stereo not given) ?
Pf growth 48h: 0%; AMA1 RON2 block: 35%; Pf growth 96h: 3%; HCV inh: -9%

Results for Cc1nc2ccccc2n1CCCOc1ccccc1 ?
Pf growth 48h: 250%; AMA1 RON2 block: -13%; Pf growth 96h: inconclusive; HCV inh: inconclusive

How did CCOC(=O)c1ccc2c(c1)nc(SCC(=O)c1cc3ccccc3o1)n2CC do in these assays?
AMA1 RON2 block: 11%; Pf growth 96h: inconclusive; HCV inh: inconclusive

What do the screens show for `COc1ccc(NC(=O)c2cc3ccccc3cc2OC)cc1`?
Pf growth 48h: inconclusive; AMA1 RON2 block: 2%; Pf growth 96h: 76%; HCV inh: 8.9µM*

Results for NC1=NC[C@H](Cc2ccccc2)N1CCCCC1CCCCC1 ?
Pf growth 48h: inconclusive; AMA1 RON2 block: 10%; Pf growth 96h: 12µM*; HCV inh: -3%[8.37 µM]

How did CC(C)NCC(O)(c1ccc(Cl)cc1)c1ccc(Cl)cc1 do in these assays?
Pf growth 48h: 12µM*; AMA1 RON2 block: 8%; Pf growth 96h: 1.5µM*; HCV inh: -29%

What do the screens show for `COc1cc(/C=C(\NC(=O)c2cc(OC)c(OC)c(OC)c2)C(=O)NC(C(=O)O)c2ccccc2)cc(OC)c1OC` (stereo not given)?
Pf growth 48h: 0%; AMA1 RON2 block: -16%; Pf growth 96h: 13µM*; HCV inh: 11%

What do the screens show for `Cc1nc2ccc(S(=O)(=O)NCC(=O)NC(C)c3ccccc3)cc2s1` (stereo not given)?
Pf growth 48h: 0%; AMA1 RON2 block: -6%; Pf growth 96h: -9%; HCV inh: -5%

Results for C=CCNC(=S)N1CCC(C(=O)c2ccc(Cl)cc2)CC1 ?
Pf growth 48h: 0%; AMA1 RON2 block: 58%; Pf growth 96h: 9.3µM*; HCV inh: inconclusive

How did CCOc1ccc(-n2c(SCC(=O)Nc3ccc(CC)cc3)nc3n[nH]c(C)c3c2=N)cc1 do in these assays?
Pf growth 48h: 11%; AMA1 RON2 block: 2%; Pf growth 96h: inconclusive; HCV inh: -28%

What do the screens show for `CCCC(c1nnnn1CCc1ccccc1)N1CCC(C(N)=O)CC1` (stereo not given)?
Pf growth 48h: -17%; AMA1 RON2 block: -5%; Pf growth 96h: 4.1µM*; HCV inh: -1%

How did O=C(O)Cc1ccc(N2N=C(c3ccccc3)CC2=O)cc1 do in these assays?
AMA1 RON2 block: -8%

Results for COc1ccccc1C(c1nnnn1Cc1ccccc1)N1CCN(C2CCCC2)CC1 (stereo not given) ?
Pf growth 48h: inconclusive; AMA1 RON2 block: -9%; Pf growth 96h: 12%; HCV inh: inconclusive

Results for CC[C@@H](C)C(NC(=O)OC(C)(C)C)c1cn([C@@H](Cc2ccc(O)cc2)C(=O)N2CCN(C(=O)OC(C)(C)C)CC2)nn1 (stereo not given in full) ?
Pf growth 48h: 11%; AMA1 RON2 block: -2%; Pf growth 96h: 8.3µM*; HCV inh: 13%

How did Cc1cc(-c2nnc(CCC(=O)NC(C)(C)C34CC5CC(CC(C5)C3)C4)o2)no1 do in these assays?
AMA1 RON2 block: 7%; HCV inh: 20%

How did O=C(Cn1ncc2c3ccccc3n(Cc3ccc(F)cc3)c2c1=O)N1CCC2(CC1)OCCO2 do in these assays?
Pf growth 48h: 12µM*; AMA1 RON2 block: 2%; Pf growth 96h: inconclusive; HCV inh: inconclusive

How did CCc1nc2ccc(C(=O)NCCCN3CCCC3=O)cn2c1N(C)Cc1ccc(OC)cc1 do in these assays?
AMA1 RON2 block: 11%

What do the screens show for `O=C(CN1CCN(C(=O)c2ccco2)CC1)Nc1cc(C(F)(F)F)ccc1Cl`?
Pf growth 48h: 1.7µM*; AMA1 RON2 block: 6%; HCV inh: 13%

What do the screens show for `CN(C)CCCN(C(=O)c1ccc(C(=O)c2ccccc2)cc1)c1nc2cc3c(cc2s1)OCCO3`?
Pf growth 48h: inconclusive; AMA1 RON2 block: 9%; Pf growth 96h: inconclusive; HCV inh: -10%

Results for CCn1c(SCC(=O)Nc2ccc(N3CCOCC3)cc2)nnc1-c1ccco1 ?
Pf growth 48h: -1%; AMA1 RON2 block: 2%; Pf growth 96h: 10µM*; HCV inh: -9%

What do the screens show for `COc1ccc(C2=NN(C(=O)CCC(=O)O)C(c3ccccc3F)C2)cc1` (stereo not given)?
Pf growth 48h: -21%; AMA1 RON2 block: -9%; Pf growth 96h: 2.3µM*; HCV inh: -13%

How did CCN(CC(=O)Nc1c(F)cccc1F)C(=O)c1ccc(S(=O)(=O)N(CC)c2ccccc2)cc1 do in these assays?
AMA1 RON2 block: 1%; HCV inh: -6%

Results for CCn1cc(/C=N/N=C2\CCC3C4CCc5cc(O)ccc5C4CC[C@]23C)c(C)n1 (stereo not given in full) ?
AMA1 RON2 block: -4%; Pf growth 96h: 1.7µM*; HCV inh: -14%
